Values joined by “and” are separate entries in the source; they are usually repeats but may differ in a detail not shown here. Identical values can stand only once. This is part of a sample that, as a whole, favours compounds with a hit. Of some 83,000 tested, about 20% had one in any assay.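 Testing used 96-well plates and a 48-hour single-concentration exposure. Example: -40 means 40% of the starting cells died.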 Active and inactive are the calls of the source. The calls were made as follows: active = growth percent below 10; inactive = the rest.
How the values were obtained:
Assay in all cases: NCI-60 one-dose screen, 48 h (100 = growth as untreated, 0 = no growth, -100 = all killed)
HCT-15 colon = settings: 10 µM
HT29 colon = settings: 10 µM
SNB-75 CNS = settings: 10 µM
SNB-19 CNS = settings: 10 µM
U251 CNS = settings: 10 µM
PC-3 prostate = settings: 10 µM
SK-MEL-5 melanoma = settings: 10 µM
UACC-62 melanoma = settings: 10 µM unless noted
LOX IMVI melanoma = settings: 10 µM
SK-MEL-28 melanoma = settings: 10 µM
SK-MEL-2 melanoma = settings: 10 µM
EKVX NSCLC = settings: 10 µM
SN12C renal = settings: 10 µM
UO-31 renal = settings: 10 µM
TK-10 renal = settings: 10 µM unless noted
ACHN renal = settings: 10 µM
CAKI-1 renal = settings: 10 µM
A498 renal = settings: 10 µM
HL-60(TB) leukemia = settings: 10 µM
CCRF-CEM leukemia = settings: 10 µM

Measured: growth

CS(=N)(=O)CCC(N)C(=O)O (configuration not stated)
inactive: HCT-15 colon 99.9% | HT29 colon 113% | SNB-75 CNS 91% | SNB-19 CNS 102% | U251 CNS 104% | PC-3 prostate 89.8% | SK-MEL-5 melanoma 110% | UACC-62 melanoma 113% | LOX IMVI melanoma 103% | SK-MEL-28 melanoma 128% | SK-MEL-2 melanoma 107% | EKVX NSCLC 109% | SN12C renal 102% | UO-31 renal 95.1% | TK-10 renal 94.1% | ACHN renal 103% | CAKI-1 renal 83.2% | A498 renal 129% | HL-60(TB) leukemia 127%

Cc1ccc(C(=O)C2C(c3ccccc3)N2C2CCCCC2)cc1 (configuration not stated)
inactive: HCT-15 colon 99.3% and 89.8% | HT29 colon 111% and 84.9% | SNB-75 CNS 97.5% and 88.8% | SNB-19 CNS 105% and 94% | U251 CNS 106% and 93.1% | PC-3 prostate 98% and 83% | SK-MEL-5 melanoma 88.1% and 99% | UACC-62 melanoma 102% and 91.2% | LOX IMVI melanoma 99.9% and 98.1% | SK-MEL-28 melanoma 105% and 102% | SK-MEL-2 melanoma 101% and 98.3% | SN12C renal 107% and 100% | UO-31 renal 92.8% and 73.4% | TK-10 renal 137% and 108% | ACHN renal 113% and 97.9% | CAKI-1 renal 107% and 94.3% | A498 renal 105% and 89% | CCRF-CEM leukemia 94.2% and 96%

O=[N+]([O-])c1ccc(N2CCOCC2)c2c1no[n+]2[O-]
inactive: SNB-19 CNS 28.8% | PC-3 prostate 10.9% | SK-MEL-5 melanoma 25.4% | SK-MEL-28 melanoma 49.3% | EKVX NSCLC 46.5% | SN12C renal 16.8% | ACHN renal 13.6% | CAKI-1 renal 26.1%
active: HCT-15 colon -19.3% | HT29 colon -29.3% | SNB-75 CNS -15.5% | U251 CNS 2.99% | UACC-62 melanoma -24.9% | LOX IMVI melanoma -14.3% | SK-MEL-2 melanoma -4.77% | UO-31 renal 8.16% | TK-10 renal -0.265% | A498 renal -14.1%

C=C1C(=O)O[C@@H]2C[C@@H](C)[C@@H]3C=CC(=O)[C@@]3(C)[C@@H](O)[C@H]12
active: HCT-15 colon -83.7% | HT29 colon -66% | SNB-75 CNS -94.8% | SNB-19 CNS -63.7% | U251 CNS -100% | PC-3 prostate -62% | SK-MEL-5 melanoma -93.5% | UACC-62 melanoma -61.4% | LOX IMVI melanoma -97% | SK-MEL-2 melanoma -24.4% | EKVX NSCLC -61% | SN12C renal 9.98% | UO-31 renal -94.9% | TK-10 renal -97.9% | ACHN renal -93.5% | CAKI-1 renal -91.6% | A498 renal -17.1% | CCRF-CEM leukemia -42.4%

CC/C(=C/c1ccc(OC)cc1)[N+](=O)[O-]
inactive: SNB-75 CNS 53.9% | SNB-19 CNS 30.1% | U251 CNS 22.5% | PC-3 prostate 59.2% | SK-MEL-5 melanoma 36.2% | SK-MEL-2 melanoma 27% | EKVX NSCLC 78% | A498 renal 85.5%
active: HCT-15 colon -35.4% | HT29 colon 3.04% | UACC-62 melanoma -60.8% | LOX IMVI melanoma -92.5% | SK-MEL-28 melanoma -52.4% | SN12C renal -43.7% | UO-31 renal -61.6% | TK-10 renal -9.47% | ACHN renal -43% | CAKI-1 renal 1.94% | CCRF-CEM leukemia -9.4%

Oc1c(Cl)cc(Cl)c2ccccc12.[Cu+2]
inactive: HCT-15 colon 99.5% | HT29 colon 92.5% | SNB-75 CNS 91% | SNB-19 CNS 121% | U251 CNS 108% | PC-3 prostate 88.4% | SK-MEL-5 melanoma 90.5% | UACC-62 melanoma 109% | LOX IMVI melanoma 37.7% | SK-MEL-28 melanoma 116% | SK-MEL-2 melanoma 86.1% | SN12C renal 99% | UO-31 renal 49% | TK-10 renal 119% | ACHN renal 91.9% | CAKI-1 renal 96.4% | HL-60(TB) leukemia 92% | CCRF-CEM leukemia 48.5%

CC12OOC(c3ccccc31)c1c2ccc2ccccc12 (configuration not stated)
inactive: SNB-19 CNS 64.8% | U251 CNS 50.3% | SK-MEL-5 melanoma 61.7% | UACC-62 melanoma 59.6% | SK-MEL-2 melanoma 71.7% | SN12C renal 94.4% | A498 renal 133%
active: HCT-15 colon -93.2% | HT29 colon -81.3% | SNB-75 CNS -20.4% | PC-3 prostate -74.4% | LOX IMVI melanoma -91.2% | EKVX NSCLC -51.5% | UO-31 renal -95.4% | TK-10 renal -42.6% | ACHN renal -100% | CAKI-1 renal -56.1% | HL-60(TB) leukemia -63.5% | CCRF-CEM leukemia -41.8%

CN(CCCl)c1ccc(/C=C/C2=[N+](C)c3ccccc3C2(C)C)cc1
inactive: HCT-15 colon 101% | SNB-75 CNS 38.9% | SNB-19 CNS 42.5% | U251 CNS 13.1% | SK-MEL-5 melanoma 21.8% | UACC-62 melanoma 31.6% | LOX IMVI melanoma 16.9% | SK-MEL-28 melanoma 40.1% | SK-MEL-2 melanoma 46% | EKVX NSCLC 54.6% | UO-31 renal 87.3% | TK-10 renal 54.7% | ACHN renal 85.2% | CAKI-1 renal 102%
active: HT29 colon 5.58% | PC-3 prostate 5.9% | SN12C renal 1.3% | HL-60(TB) leukemia -29.5%

Source: PubChem BioAssay (NCI)
